The structures appear in SMILES notation.

The target of this assay is E3 ubiquitin-protein ligase XIAP (Homo sapiens) (UniProt P98170). The assay can be described thus: XIAP binders, primary screen, biophysical, small-molecule microarray, fluorescence 635 nm (AID 1181).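 Note: score merges 667 nm emission and signal to noise over triplicate slides.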 Particulars: small-molecule microarray binding, higher = more signal.
Sequence of E3 ubiquitin-protein ligase XIAP (Homo sapiens) (P98170 whole entry, looked up): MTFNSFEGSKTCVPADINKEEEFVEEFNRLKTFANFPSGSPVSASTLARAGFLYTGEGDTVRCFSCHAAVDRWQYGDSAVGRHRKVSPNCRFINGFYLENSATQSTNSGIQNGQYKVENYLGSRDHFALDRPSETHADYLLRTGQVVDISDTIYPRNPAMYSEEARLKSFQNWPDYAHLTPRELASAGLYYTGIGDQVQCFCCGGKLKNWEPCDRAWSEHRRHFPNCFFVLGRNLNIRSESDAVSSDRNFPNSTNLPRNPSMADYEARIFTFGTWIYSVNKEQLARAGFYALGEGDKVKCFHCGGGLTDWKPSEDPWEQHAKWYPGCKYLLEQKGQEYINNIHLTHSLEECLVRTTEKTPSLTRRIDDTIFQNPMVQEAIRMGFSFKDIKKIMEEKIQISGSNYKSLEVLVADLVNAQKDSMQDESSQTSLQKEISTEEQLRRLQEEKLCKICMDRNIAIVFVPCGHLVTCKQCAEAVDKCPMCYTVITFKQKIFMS
Take `C#CCN1[C@@H](Cc2ccc(O)cc2)C(=O)O[C@H](Cc2ccccc2)[C@@H]1/C=C/C1CC1`: the composite z-score was determined as 0.0664.

Consider `CCCCCCCCCCC(O)C1C=CC2C(=O)NC(=O)C2N1Nc1ccc(Cl)cc1Cl` (stereo not given), for which the composite z-score was -0.102.

For the compound `O=C(NCc1ccccc1)[C@@H]1c2ccccc2C(=O)N(C2Cc3ccccc3C2)[C@H]1c1ccc(CO)cc1`, the composite z-score was -0.133.

In turn, `CN(C)CCCCCCNC(=O)[C@@H]1C[C@@H]2C(=O)N3CCC[C@H]3C(=O)N2[C@@H]1c1ccc(O)cc1` came in with a composite z-score of 0.117.

As to `N#Cc1ccc(C(O)C2C=CC3C(=O)N(c4ccccc4)C(=O)C3N2Nc2ccccc2F)cc1` (stereo not given), the composite z-score was 0.205.

Regarding `COc1ccc([Si](C)(C)[C@@H]2[C@@H](CC(=O)N3Cc4ccccc4C[C@H]3CO)O[C@]3(C(=O)N(Cc4cccc(N5CCC5=O)c4)c4ccccc43)[C@H]2C)cc1`, the composite z-score came to 0.0819.

The compound `CS(=O)(=O)CCOC(=O)C1=CC(CCCO)=CC(C2CC2)N(Cc2cc3c(cc2Br)OCO3)C=C1C(=O)OCCS(C)(=O)=O` (stereo not given) registered a composite z-score of 0.448.

The compound `NC(=O)N1C(=O)C2C(C1=O)C1C=C(CCCO)C2C(C2CC2)N1Cc1cc2c(cc1Br)OCO2` (stereo not given) displayed a composite z-score of 0.0479.

Turning to `O=C1OCCC=C[C@H]2OC34C=CCN(CCN5CCOCC5)C(=O)[C@H]3N(CCCCCO)C(=O)[C@@H]4C12` (stereo not given in full), the composite z-score was -0.0144.

Consider `CC(CO)N1C(=O)[C@@H]2C3C(=O)OCCC/C=C\[C@H]3OC23C=CCN(CCN2CCOCC2)C(=O)[C@@H]13` (stereo not given in full), for which the composite z-score came out at 1.01.

In the case of `CCCCCCc1nc(-c2ccc(-c3ccc(Cl)c(Cl)c3)o2)c(C)c2c1[Si](C(C)C)(C(C)C)OC2`, the composite z-score is -0.113.

Regarding `CCOc1cc(C(O)C2C=CC3C(=O)N(c4ccccc4)C(=O)C3N2Nc2ccc(C(C)C)cc2)ccc1O` (stereo not given), the composite z-score is 0.0891.

In turn, `CCOC(=O)C1=C[C@@H](C(C)C)N(S(=O)(=O)c2ccc(C)cc2)[C@H]1c1ccccc1F` displayed a composite z-score of -0.139.

Compound `COc1cc2c(cc1O)C(c1cccs1)N(Cc1cccc(OC(F)(F)F)c1)CC2` (stereo not given) gave a composite z-score of 0.171.

Take `C=CCN1C(=O)[C@]2(Cc3ccccc3)N=C(c3ccc(OCCCO)cc3)O[C@@H]2c2ccccc21`: the composite z-score worked out at 0.33.

`COc1ccc([Si](C)(C)[C@@H]2[C@@H](CCn3cc(CCO)nn3)O[C@]3(C(=O)N(Cc4cccc(N5C(=O)c6cccc7cccc5c67)c4)c4ccccc43)[C@H]2C)cc1` displayed a composite z-score of -0.0999.

For `C=CCN(Cc1ccccc1)C(=O)C(c1cccs1)N(C(=O)/C=C\C(=O)O)c1ccc(CCOCCO)cc1` (stereo not given), the composite z-score was -0.249.

`COC(=O)c1c2oc(c1C(=O)OC)C(=O)NC1(CCCCC1)c1cn(nn1)C[C@H](Cc1ccccc1)NC(=O)N[C@H](CO)CC2` gave a composite z-score of -0.118.

As for `CC(=O)NCCCC[C@@H]1NC(=O)[C@H]2C[C@@H](C(=O)NCCCCCNC(=O)CS)[C@@H](c3ccc(O)cc3)N2C1=O`, the composite z-score amounted to 0.0503.

Regarding `COCCCNC(=O)[C@@]1(CCS(=O)(=O)c2ccccc2)N=C(c2ccc(OCCCO)cc2)O[C@H]1c1ccccc1N=[N+]=[N-]`, the composite z-score was -0.005.

For `COc1ccc(NN2C(C(O)c3ccc(N(C)C)cc3)C=CC3C(=O)N(C4CCCCC4)C(=O)C32)cc1` (stereo not given), the composite z-score came to 0.17.

In the case of `[N-]=[N+]=NCc1ccccc1[C@@H]1OC(c2ccc(OCCCO)cc2)=N[C@]1(CCS(=O)(=O)c1ccccc1)C(=O)N1CCCCC1`, the composite z-score was found to be 0.0174.

`COC(=O)C[C@H]1O[C@@H](CCc2ccccc2)[C@@H](C)[C@@H]1[Si](C)(C)c1ccc(OC)cc1` displayed a composite z-score of 0.152.

In turn, `CN1C(=O)C2C=CC(C(O)c3ccccc3)N(N3CCCCC3)C2C1=O` (stereo not given) had a composite z-score of 0.263.

For `COC(=O)[C@@]1(Cc2ccc(OC)cc2)[C@H]2c3cc(C(=O)N4CCCC4)n(CCSCCO)c3C[C@H]2CN1C(=O)c1ccccc1`, the composite z-score came to 0.187.

`COC(=O)c1c(CC[C@@H](CO)NC(=O)NCCc2c[nH]c3ccccc23)oc(C(=O)Cc2ccccc2)c1C(=O)OC` returned a composite z-score of -0.406.

The compound `O[C@@H](Cc1ccccc1)[C@@H](/C=C/C1CC1)NCc1cccc(Cl)c1` displayed a composite z-score of -0.175.

As to `CN1CCC(CCCO)=CC1c1cccs1` (stereo not given), the composite z-score was -0.319.

Regarding `CO[C@H]1O[C@H](CO)[C@@H](OC(=O)Nc2ccc(Br)cc2)[C@@H]2OC(=O)[C@H](Cc3cccc(Br)c3)C/C=C/C[C@@H](Cc3cccc(Br)c3)C(=O)O[C@@H]12`, the composite z-score is -0.16.

On to `COCC(=C=CC[C@@H](O)c1ccc(OCCO)cc1)C[C@@H](O)c1ccccn1`, for which the composite z-score was 0.0785.

Compound `COC(=O)[C@@]1(Cc2ccc(OC)cc2)[C@H]2c3cc(C(=O)N(C)C)n(Cc4ccc(C(F)(F)F)nc4)c3C[C@H]2CN1C(=O)c1ccccc1` registered a composite z-score of 0.333.

Take `COCCCNC(=O)[C@@H]1c2ccccc2C(=O)N(Cc2ccccc2OC)[C@H]1c1ccc(CO)cc1`: the composite z-score was found to be 0.0472.

`O=C1O[C@@H](c2ccccc2)[C@@H](c2ccccc2)N2[C@@H](c3ccc(OCCO)cc3)[C@]3(C(=O)Nc4ccc(C#CCCO)cc43)[C@@H](C(=O)NC[C@H](O)c3ccccc3)[C@H]12` displayed a composite z-score of -0.0249.

Compound `O=C(O)[C@H]1C[C@H]2C(=O)N3CCC[C@H]3C(=O)N2[C@H]1c1ccc(O)cc1` showed a composite z-score of 0.125.

As for `[N-]=[N+]=NCc1ccccc1C[C@@]1(C(=O)NCC(O)CO)N=C(c2ccc(OCCCO)cc2)O[C@@H]1c1ccccc1` (stereo not given in full), the composite z-score was found to be 0.19.
